Measurements from PubChem BioAssay (Tox21).
Calls of active or inactive are those of the source. Entries that show only a call come without a potency. Unless noted, calls follow the shape of the dose curve; as a rule, active = well fitted curve in the direction sought with a large enough effect in the repeat runs; inconclusive = weak or mixed curves; inactive = no such curve, though single readings can be large; an effect the other way counts as inactive or inconclusive.

Columns and labels:
[1] = qHTS assay to identify small molecule antagonists of the thyroid receptor (TR) signaling pathway - cell viability counter screen (AID 743064); also: nearly all actives have a fitted effect of over 50% in size; also: potency is read from the fitted curve at half-maximal effect
Procedure, shortened: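 Viability of T3-stimulated (1 nM final) GH3.TRE-Luc cells is measured by CellTiter-Fluor fluorescence after 23.5 h compound exposure at 37 °C plus 30 min reagent incubation.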

[2] = tested on: thyroid hormone receptor (rat, GH3 cells); test: qHTS assay to identify small molecule agonists of the thyroid receptor (TR) signaling pathway (AID 743066; calls by dose curve)
[3] = qHTS assay to identify small molecule antagonists of the estrogen receptor alpha (ER-alpha) signaling pathway - cell viability counter screen (AID 743074; calls by dose curve;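 also: HEK293 cells carrying ER-alpha-UAS-bla reporter stimulated with 17beta-estradiol; nearly all actives have a fitted effect of over 45% in size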)
Aromatase (Homo sapiens) = Aromatase (Homo sapiens) (UniProt P11511); test: qHTS assay to identify aromatase inhibitors (AID 743083); also: nearly all actives have a fitted effect of over 55% in size; also: potency is read from the fitted curve at half-maximal effect
Chain of Aromatase (Homo sapiens) (P11511 whole entry, looked up): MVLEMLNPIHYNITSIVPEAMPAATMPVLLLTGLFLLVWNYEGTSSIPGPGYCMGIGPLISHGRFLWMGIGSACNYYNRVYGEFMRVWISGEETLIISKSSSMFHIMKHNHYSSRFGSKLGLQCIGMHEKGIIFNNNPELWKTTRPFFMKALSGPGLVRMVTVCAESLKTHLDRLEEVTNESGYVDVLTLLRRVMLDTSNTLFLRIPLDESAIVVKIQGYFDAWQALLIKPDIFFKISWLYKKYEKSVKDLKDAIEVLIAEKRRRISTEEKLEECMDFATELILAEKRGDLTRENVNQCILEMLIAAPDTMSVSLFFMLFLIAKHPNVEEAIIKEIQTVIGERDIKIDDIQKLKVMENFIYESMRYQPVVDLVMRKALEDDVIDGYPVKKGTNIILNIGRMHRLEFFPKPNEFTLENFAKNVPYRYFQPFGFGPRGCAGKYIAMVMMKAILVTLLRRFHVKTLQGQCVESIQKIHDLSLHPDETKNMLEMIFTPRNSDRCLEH

[4] = qHTS assay to identify aromatase inhibitors - cell viability counter screen (AID 743084);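 also: cells stimulated with testosterone during compound exposure; nearly all actives have a fitted effect of over 55% in size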
[5] = target: Aryl hydrocarbon receptor (Homo sapiens) (UniProt P35869); test: qHTS assay to identify small molecule that activate the aryl hydrocarbon receptor (AhR) signaling pathway (AID 743085); also: nearly all actives have a fitted effect of over 15% in size; also: potency is read from the fitted curve at half-maximal effect;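 as to activation: HG2L7.5c1 human HepG2 liver cells with stably integrated DRE-driven firefly reporter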
Chain of Aryl hydrocarbon receptor (Homo sapiens) (P35869 whole entry, looked up): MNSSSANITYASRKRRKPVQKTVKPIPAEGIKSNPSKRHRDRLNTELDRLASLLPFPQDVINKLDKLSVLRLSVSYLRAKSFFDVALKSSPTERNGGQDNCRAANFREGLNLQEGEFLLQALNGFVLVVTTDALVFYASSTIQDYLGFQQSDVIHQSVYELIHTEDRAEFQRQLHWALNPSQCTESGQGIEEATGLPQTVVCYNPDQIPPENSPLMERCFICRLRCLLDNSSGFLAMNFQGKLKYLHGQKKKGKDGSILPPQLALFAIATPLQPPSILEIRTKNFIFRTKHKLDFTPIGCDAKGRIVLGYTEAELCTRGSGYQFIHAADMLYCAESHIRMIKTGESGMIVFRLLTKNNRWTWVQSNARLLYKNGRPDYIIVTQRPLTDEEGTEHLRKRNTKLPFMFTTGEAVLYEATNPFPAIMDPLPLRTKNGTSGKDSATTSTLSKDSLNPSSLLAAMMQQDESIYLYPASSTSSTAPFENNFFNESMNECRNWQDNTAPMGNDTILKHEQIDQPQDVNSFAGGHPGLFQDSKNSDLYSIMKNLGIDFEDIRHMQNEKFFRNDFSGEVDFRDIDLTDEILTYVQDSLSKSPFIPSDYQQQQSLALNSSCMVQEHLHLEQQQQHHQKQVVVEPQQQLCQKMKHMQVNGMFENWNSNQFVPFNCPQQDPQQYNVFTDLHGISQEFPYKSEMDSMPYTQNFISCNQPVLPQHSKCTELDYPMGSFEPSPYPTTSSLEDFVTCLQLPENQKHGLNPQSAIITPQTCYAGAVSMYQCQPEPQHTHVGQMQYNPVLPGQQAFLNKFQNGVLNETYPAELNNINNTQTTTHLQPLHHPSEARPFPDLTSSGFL
Procedure, shortened: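 A multiplexed format paired cell viability (CellTiter-Fluor fluorescence) with AhR-dependent luciferase output (ONE-Glo luminescence) in the same wells of HepG2 DRE-luc cells after 24 h compound exposure at 37C.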

[6] = qHTS assay to identify small molecule that activate the aryl hydrocarbon receptor (AhR) signaling pathway - cell viability counter screen (AID 743086); also: nearly all actives have a fitted effect of over 45% in size; also: potency is read from the fitted curve at half-maximal effect
Procedure, shortened: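 HepG2-AhR-luc (HG2L7.5c1) cells, 4000/well, were preincubated 5 h at 37C, exposed to compound in qHTS format for 24 hr at 37C, then given CellTiter-Fluor for 30 min; viability was read as fluorescence in the reporter wells.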

[7] = target: Peroxisome proliferator-activated receptor gamma (Homo sapiens) (UniProt P37231); test: qHTS assay to identify small molecule agonists of the peroxisome proliferator-activated receptor gamma (PPARg) signaling pathway (AID 743094; active = well fitted activation curve with a large enough effect in the signal ratio in the repeat runs, not every such curve was filed as active; inconclusive = weak or mixed curves, or effect the other way; inactive = no such curve, though single readings can be large or run the other way; the % refers to the signal ratio)
Chain of Peroxisome proliferator-activated receptor gamma (Homo sapiens) (P37231 whole entry, looked up): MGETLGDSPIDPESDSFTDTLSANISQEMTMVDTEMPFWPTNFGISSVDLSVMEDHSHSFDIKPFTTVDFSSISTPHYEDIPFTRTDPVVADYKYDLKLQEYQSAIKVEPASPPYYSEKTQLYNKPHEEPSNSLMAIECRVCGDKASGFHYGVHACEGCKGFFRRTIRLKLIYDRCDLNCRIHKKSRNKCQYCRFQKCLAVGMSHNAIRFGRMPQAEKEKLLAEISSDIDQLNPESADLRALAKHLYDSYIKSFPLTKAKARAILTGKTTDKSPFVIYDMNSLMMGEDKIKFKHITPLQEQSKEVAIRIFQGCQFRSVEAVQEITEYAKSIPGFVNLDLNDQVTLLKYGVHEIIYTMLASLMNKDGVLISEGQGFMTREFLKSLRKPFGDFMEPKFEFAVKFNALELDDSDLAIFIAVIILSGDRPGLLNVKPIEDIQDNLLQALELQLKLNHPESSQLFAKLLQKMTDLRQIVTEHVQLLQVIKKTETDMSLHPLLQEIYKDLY
Procedure, shortened: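 GeneBLAzer PPARg UAS-bla HEK293H cells carrying a stably integrated beta-lactamase reporter were pre-incubated 5 h at 37C, then exposed to compounds in DMSO for 17 h at 37C; LiveBLAzer B/G FRET substrate was added for 1 h at room temperature and fluorescence read.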

[8] = target: Peroxisome proliferator-activated receptor gamma (Homo sapiens) (UniProt P37231); test: qHTS assay to identify small molecule antagonists of the peroxisome proliferator-activated receptor gamma (PPARg) signaling pathway (AID 743191; calls by dose curve; also: nearly all actives have a fitted effect of over 30% in size; also: potency is read from the fitted curve at half-maximal effect)
Procedure, shortened: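 GeneBLAzer PPARg UAS-bla HEK293H cells carrying a UAS-driven beta-lactamase reporter were plated at 3000 cells/well, preincubated 5 h at 37C, then given compound for 17 h at 37C; LiveBLAzer B/G FRET substrate was read after 1 h at room temperature.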

[9] = qHTS assay to identify small molecule antagonists of the peroxisome proliferator-activated receptor gamma (PPARg) signaling pathway - cell viability counter screen (AID 743194); also: nearly all actives have a fitted effect of over 55% in size; also: potency is read from the fitted curve at half-maximal effect
Procedure, shortened: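 PPARg-UAS-bla HEK293H cells were plated, rested 5 h at 37 C, then treated with compounds plus rosiglitazone (50 nM final) for 17 h at 37 C; viability was then read by CellTiter-Glo luminescence after 30 min at room temperature.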

[10] = qHTS assay for small molecule agonists of the antioxidant response element (ARE) signaling pathway (AID 743202; active = well fitted activation curve with a large enough effect in the signal ratio in the repeat runs, not every such curve was filed as active; inconclusive = weak or mixed curves, or effect the other way; inactive = no such curve, though single readings can be large or run the other way; the % refers to the signal ratio; also: potency is read from the fitted curve at half-maximal effect)
Procedure, shortened: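 Compounds delivered in DMSO to ARE-bla HepG2 cells (2,000 cells/well, pre-incubated 5 h) and left 16 h at 37 C. LiveBLAzer B/G FRET substrate then added for 2 h at RT before fluorescence reading.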

[11] = qHTS assay for small molecule agonists of the antioxidant response element (ARE) signaling pathway - cell viability counter screen (AID 743203; calls by dose curve; also: nearly all actives have a fitted effect of over 55% in size)
Procedure, shortened: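 CellSensor ARE-bla HepG2 cells, 2,000 per well, rested 5 hrs at 37C/5% CO2, then exposed to compound in DMSO for 16 hrs; viability read as CellTiter-Glo luminescence after 30 min at room temperature, in the reporter wells.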

[12] = qHTS assay for small molecule activators of the heat shock response signaling pathway - cell viability counter screen (AID 743209); also: nearly all actives have a fitted effect of over 50% in size
Procedure, shortened: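 CellSensor HSE-bla HeLa cells, plated overnight at 37 C/5% CO2, were exposed to compounds in DMSO for 5 h at 37 C. Viability was then read in the same wells by CellTiter-Glo luminescence after 30 min at room temperature.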

[13] = qHTS assay for small molecule activators of the heat shock response signaling pathway (AID 743210; active = well fitted activation curve with a large enough effect in the signal ratio in the repeat runs, with a control signal flat, not every such curve was filed as active; inconclusive = weak or mixed curves; the % refers to the signal ratio;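 also: HeLa cells with beta-lactamase reporter driven by heat shock elements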)
Procedure, shortened: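 Reporter gene assay: HeLa cells stably bearing an HSE-bla construct, compound treatment 5 h at 37 C, LiveBLAzer substrate 2.5 h at RT, fluorescence intensity.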

[14] = qHTS assay to identify small molecule antagonists of the estrogen receptor alpha (ER-alpha) signaling pathway using the BG1 cell line - cell viability counter screen (AID 743081);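 also: compound given together with 17beta-estradiol as the ER stimulus; nearly all actives have a fitted effect of over 45% in size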
[15] = qHTS assay to identify small molecule antagonists of the thyroid receptor (TR) signaling pathway (AID 743065); also: nearly all actives have a fitted effect of over 55% in size; also: potency is read from the fitted curve at half-maximal effect
Procedure, shortened: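 GH3.TRE-Luc rat pituitary cells carrying two TR response elements driving luciferase were plated for 4 h, given compound plus 1 nM T3 (final), and incubated 23.5 h at 37 C. ONE-Glo luminescence measured reporter inhibition; CellTiter-Fluor fluorescence tracked cytotoxicity.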

[16] = target: Estrogen receptor (Homo sapiens) (UniProt P03372); test: qHTS assay to identify small molecule antagonists of the estrogen receptor alpha (ER-alpha) signaling pathway (AID 743069; active = well fitted curve in the direction sought with a large enough effect in the signal ratio in the repeat runs, not every such curve was filed as active; inconclusive = weak or mixed curves, or effect the other way; inactive = no such curve, though single readings can be large or run the other way; the % refers to the signal ratio)
Chain of Estrogen receptor (Homo sapiens) (P03372 whole entry, looked up): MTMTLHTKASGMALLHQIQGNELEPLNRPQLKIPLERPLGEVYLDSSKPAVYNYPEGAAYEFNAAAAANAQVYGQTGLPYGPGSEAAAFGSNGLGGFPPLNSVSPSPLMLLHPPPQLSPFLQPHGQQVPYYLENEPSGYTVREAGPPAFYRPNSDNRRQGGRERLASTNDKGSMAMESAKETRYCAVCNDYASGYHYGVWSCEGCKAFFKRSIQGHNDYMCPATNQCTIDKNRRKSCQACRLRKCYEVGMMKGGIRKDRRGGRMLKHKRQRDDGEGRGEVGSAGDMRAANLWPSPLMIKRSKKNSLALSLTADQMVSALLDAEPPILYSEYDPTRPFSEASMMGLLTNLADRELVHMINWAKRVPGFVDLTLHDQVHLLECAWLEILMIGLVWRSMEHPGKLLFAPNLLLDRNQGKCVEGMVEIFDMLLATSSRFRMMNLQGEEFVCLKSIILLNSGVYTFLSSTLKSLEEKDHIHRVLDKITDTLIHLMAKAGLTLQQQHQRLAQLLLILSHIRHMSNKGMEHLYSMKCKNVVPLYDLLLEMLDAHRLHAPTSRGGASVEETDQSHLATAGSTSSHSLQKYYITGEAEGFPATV
Procedure, shortened: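 Estradiol-stimulated ER-alpha-UAS-bla HEK293 cells, 18 hr compound exposure at 37C. LiveBLAzer B/G substrate, 2 hr RT, fluorescence read.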

[17] = target: Estrogen receptor (Homo sapiens) (UniProt P03372); test: qHTS assay to identify small molecule agonists of the estrogen receptor alpha (ER-alpha) signaling pathway (AID 743075; calls by dose curve;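 also: HEK293 GripTite cells with ER-alpha and UAS-driven beta-lactamase reporter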; also: potency is read from the fitted curve at half-maximal effect)
[18] = qHTS assay to identify small molecule antagonists of the estrogen receptor alpha (ER-alpha) signaling pathway using the BG1 cell line (AID 743080; calls by dose curve;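 also: BG1 cells stimulated with 17beta-estradiol alongside compound; nearly all actives have a fitted effect of over 25% in size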)
Procedure, shortened: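 BG1-Luc-4E2 cells (endogenous full-length ER-alpha, 4xERE luciferase) hormone-starved 5 days in charcoal-stripped FBS, plated 4,000/well for 24 h, then compound plus 17beta-estradiol for 21.5 h at 37 C; ONE-Glo luminescence read.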

[19] = target: Estrogen receptor (Homo sapiens) (UniProt P03372); test: qHTS assay to identify small molecule agonists of the estrogen receptor alpha (ER-alpha) signaling pathway using the BG1 cell line (AID 743079); conditions: BG1Luc4E2 cells, ERE-luciferase agonist, 22 h; activation: at 70.3 µM (top of the series); also: nearly all actives have a fitted effect of over 20% in size; also: potency is read from the fitted curve at half-maximal effect

| SMILES | Potency [1] | outcome [2] | Potency [3] | Potency (Aromatase (Homo sapiens)) | Potency [4] | Potency [5] | Potency [6] | Potency [7] | Potency [8] | Potency [9] | Potency [10] | Potency [11] | Potency [12] | Potency [13] | Potency [14] | Potency [15] | Potency [16] | Potency [17] | Potency [18] | Potency [19] |
| --- | --- | --- | --- | --- | --- | --- | --- | --- | --- | --- | --- | --- | --- | --- | --- | --- | --- | --- | --- | --- |
| CCCC1C(CC)=CC(CC)=CN1c1ccccc1 (centres undefined) | inactive | inactive | inactive | inactive | inactive | inactive | inactive | inactive | inactive | inactive | 54.5 µM (active) | inactive | inactive | inactive |  |  |  |  |  |  |
| C=CC(=O)NCOCC(C)C | inactive |  | inactive | inactive | inactive |  | inactive | inactive | inactive | inactive |  | inactive | inactive | inactive | inactive |  |  |  |  |  |
| CCC(C)(O)CCC=C(C)C (centres undefined) |  | inactive | inactive | inactive | inactive |  | inactive | inactive | inactive |  | inactive | inactive | inactive | inactive | inactive | inactive | inactive | inactive |  |  |
| C(=C\c1ccccc1)/CN1CCN(C(c2ccccc2)c2ccccc2)CC1 | 12.7 µM (active) |  | inactive | inactive | inactive | inactive | inactive |  |  |  |  | inactive | inactive |  | inactive |  |  |  |  |  |
| Nc1ccc(C(=O)OCCCOC(=O)c2ccc(N)cc2)cc1 | inactive | inactive | inactive | 30.6 µM (active) | inactive |  | inactive | inactive | 43.6 µM (active) |  |  | inactive | inactive | inactive | inactive |  |  | inactive | inactive |  |
| O=C(CS)OCCOC(=O)CS | inactive | inactive | inactive | inactive | inactive |  | inactive | inactive |  | inactive | inactive | inactive | inactive | inactive | inactive |  |  |  |  |  |
| CC[C@@H]([C@H](C)O)n1ncn(-c2ccc(N3CCN(c4ccc(OC[C@@H]5CO[C@@](Cn6cncn6)(c6ccc(F)cc6F)C5)cc4)CC3)cc2)c1=O |  | inactive | inactive | inactive | inactive | inactive | inactive | inactive |  | 29.8 µM (active) | 10.6 µM (active) | inactive | inactive | inactive |  | 26.6 µM (active) |  |  |  |  |
| CC(=O)CC(c1ccc([N+](=O)[O-])cc1)c1c(O)c2ccccc2oc1=O (centres undefined) |  |  | inactive | inactive | inactive |  | inactive |  | inactive | inactive | inactive | inactive | inactive | inactive | inactive |  | inactive | inactive |  | inactive |
| O=C(c1ccc(O)cc1)c1ccc(Cl)cc1 |  | inactive | inactive | inactive | inactive | inactive | inactive | inactive |  | inactive |  | inactive |  | inactive | inactive |  |  |  |  |  |
| COC(=O)c1cc(S(N)(=O)=O)ccc1OC |  |  |  |  |  |  |  |  | inactive | inactive | inactive | inactive | inactive | inactive |  |  |  |  |  |  |
| O=C(Nc1ccc([N+](=O)[O-])cc1)Nc1ccc([N+](=O)[O-])cc1 |  | inactive |  | inactive | inactive | inactive | inactive | inactive | inactive | 1.33 µM (active) | 2.66 µM (active) |  | inactive | inactive | inactive |  |  |  |  |  |
| CCOC(=O)c1ccccc1OC |  | inactive | inactive | inactive | inactive |  | inactive | inactive | inactive | inactive | inactive | inactive | inactive | inactive | inactive | inactive |  |  |  |  |
| COc1ccc([C@@H]2Sc3ccccc3NC(=O)[C@@H]2O)cc1 |  |  |  |  |  |  |  |  |  | inactive | inactive | inactive | inactive | inactive |  |  |  |  |  |  |
| Fc1ccccc1[C@@H](F)COC1CCC(Nc2ncnc3[nH]ncc23)CC1 (some centres undefined) |  |  | inactive | 24.3 µM (active) | inactive | inactive | 30.6 µM (active) |  |  |  |  | inactive | inactive | inactive | inactive | 48.6 µM (active) |  |  |  |  |
| O=C(O)c1snc(Cl)c1Cl |  | inactive | inactive | inactive | inactive | 61.1 µM (active) | inactive | inactive | inactive |  | inactive | inactive |  |  | inactive |  |  |  |  |  |
| C=CCNc1nc(NCC=C)nc(N2CCN(C(c3ccc(F)cc3)c3ccc(F)cc3)CC2)n1 |  |  |  |  |  |  |  |  | inactive | inactive |  |  | inactive | inactive |  |  |  |  |  |  |
| CC(C)C(OC(=O)c1ccccc1)C(C)(C)COC(=O)c1ccccc1 (centres undefined) |  | inactive |  |  | inactive |  | inactive | inactive |  | inactive | inactive | inactive | inactive | inactive | inactive |  |  |  |  |  |
| CC(C)(O)c1ccccc1CC[C@@H](SCC1(CC(=O)O)CC1)c1cccc(/C=C/c2ccc3ccc(Cl)cc3n2)c1 |  |  |  | inactive | inactive | 23.7 µM (active) | inactive | inactive |  |  |  | inactive | inactive | inactive | inactive |  |  | inactive |  |  |
| N#C[C@@H]1C[C@@H]2C[C@@H]2N1C(=O)[C@@H](N)C12CC3CC(CC(O)(C3)C1)C2 |  |  | inactive | inactive | inactive |  | inactive | inactive |  | inactive | inactive | inactive | inactive | inactive | inactive |  |  | inactive | inactive | inactive |
| CN1CCCN=C1/C=C/c1cccs1 |  |  |  | inactive | inactive | inactive | inactive | inactive | inactive | inactive |  | inactive | inactive | inactive | inactive |  | inactive | 23.9 µM [inconclusive] (active) |  | 7.5 µM (active) |
| CCOC(=O)N1CCC(n2c(=O)[nH]c3cc(Cl)ccc32)CC1 |  |  |  |  |  |  |  |  | inactive | inactive | 6.68 µM (active) | inactive |  | inactive |  |  |  |  |  |  |
| CC(=O)N(c1onc(C)c1C)S(=O)(=O)c1ccc(N)cc1 |  |  |  |  |  |  |  |  |  | inactive | inactive | inactive |  | inactive |  |  |  |  |  |  |
| CCOCCn1c(C2CCN(CCc3ccc(C(C)(C)C(=O)O)cc3)CC2)nc2ccccc21 |  |  |  |  |  |  |  |  |  | inactive | inactive | inactive | inactive | inactive |  |  |  |  |  |  |
